Experimental data: PubChem BioAssay AID1159580 (chemical genetic matrix, 2015)
Where “and” joins values, the source holds several entries; their conditions need not be identical. Equal values may be shown once. Out of some 5,500 compounds screened, about 2,000 (36%) were called active. Another 18% or so got no clear call; they are omitted. Rule as the data show it: active = normalized growth mostly below about 0.91 (no sharp cut-off); inconclusive = no clear call, values can overlap the other calls; inactive = mostly above about 0.92. The list shows a part of the results.

Assay: chemical genetic growth profiling, strain panel (AID 1159580);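 also: tested at 20 µM; growth read once vehicle control cultures reached saturation at 30 °C; 1 = growth at the plate median or of vehicle wells; lower values mean less growth of the strain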
Settings: S. cerevisiae deletion strains, growth OD

Measured: normalized growth

CCCCOC(=O)c1ccc(N)cc1
active: locus YAL026C, strain drs2, stronger effect = lower value 0.603 | locus YAL030W, strain snc1, stronger effect = lower value 0.908 | locus YBL061C, strain skt5, stronger effect = lower value 0.71 | locus YBR009C, strain hhf1, stronger effect = lower value 0.849 | locus YBR023C, strain chs3, stronger effect = lower value 0.729 | locus YBR171W, strain sec66, stronger effect = lower value 0.884 | locus YBR231C, strain swc5, stronger effect = lower value 0.821 | locus YBR279W, strain paf1, stronger effect = lower value 0.897 | locus YCL011C, strain gbp2, stronger effect = lower value 0.891 | locus YCL016C, strain dcc1, stronger effect = lower value 0.86 | locus YCL069W, strain vba3, stronger effect = lower value 0.886 | locus YCR088W, strain abp1, stronger effect = lower value 0.862 | locus YDL040C, strain nat1, stronger effect = lower value 0.932 | locus YDL192W, strain arf1, stronger effect = lower value 0.886 | locus YDR001C, strain nth1, stronger effect = lower value 0.904 | locus YDR101C, strain arx1, stronger effect = lower value 0.898 | locus YDR137W, strain rgp1, stronger effect = lower value 0.453 | locus YDR159W, strain sac3, stronger effect = lower value 0.751 | locus YDR162C, strain NBP2, stronger effect = lower value 0.801 | locus YDR297W, strain sur2, stronger effect = lower value 0.92 | locus YDR318W, strain mcm21, stronger effect = lower value 0.897 | locus YDR335W, strain msn5, stronger effect = lower value 0.858 | locus YDR388W, stronger effect = lower value 0.911 | locus YDR392W, strain spt3, stronger effect = lower value 0.484 | locus YDR502C, strain sam2, stronger effect = lower value 0.911 | locus YEL003W, strain gim4, stronger effect = lower value 0.888 | locus YEL061C, strain CIN8 (second series), stronger effect = lower value 0.895 | locus YER015W, strain faa2, stronger effect = lower value 0.864 | locus YER016W, strain bim1, stronger effect = lower value 0.877 | locus YER111C, strain swi4, stronger effect = lower value 0.896 | locus YER155C, strain BEM2 (second series), stronger effect = lower value 0.203 | locus YGL086W, strain mad1, stronger effect = lower value 0.927 | locus YGL173C, strain kem1, stronger effect = lower value 0.876 | locus YGL227W, strain vid30, stronger effect = lower value 0.893 | locus YGL240W, strain doc1, stronger effect = lower value 0.666 | locus YGL253W, strain hxk2, stronger effect = lower value 0.869 | locus YGR135W, strain pre9, stronger effect = lower value 0.865 | locus YGR229C, strain SMI1, stronger effect = lower value 0.608 | locus YGR252W, strain gcn5, stronger effect = lower value 0.743 | locus YHR027C, strain rpn1, stronger effect = lower value 0.908 | locus YHR142W, strain chs7, stronger effect = lower value 0.495 | locus YJL092W, strain hpr5, stronger effect = lower value 0.872 | locus YJL095W, strain BCK1 (second series), stronger effect = lower value 0.278 | locus YJL129C, strain trk1, stronger effect = lower value 0.769 | locus YJL154C, strain vps35, stronger effect = lower value 0.906 | locus YJL164C, strain tpk1, stronger effect = lower value 0.871 | locus YJL166W, strain qcr8, stronger effect = lower value 0.825 | locus YJL187C, strain SWE1, stronger effect = lower value 0.919
0.511 (active) and 0.971 (inactive): locus YJL095W, strain BCK1, stronger effect = lower value
0.637 (active) and 0.942 (inactive): locus YHR030C, strain SLT2, stronger effect = lower value
inactive: locus YAL013W, strain DEP1, stronger effect = lower value 0.974 | locus YAL021C, strain ccr4, stronger effect = lower value 0.909 | locus YBR021W, strain FUR4, stronger effect = lower value 0.948 | locus YBR229C, strain ROT2, stronger effect = lower value 0.993 | locus YCL029C, strain bik1, stronger effect = lower value 0.948 | locus YDL005C, strain med2, stronger effect = lower value 0.949 | locus YDL035C, strain GPR1, stronger effect = lower value 0.951 | locus YDL074C, strain BRE1, stronger effect = lower value 0.869 | locus YDL101C, strain DUN1, stronger effect = lower value 0.975 | locus YDL134C, strain PPH21, stronger effect = lower value 0.969 | locus YDL185W, strain tfp1, stronger effect = lower value 0.959 | locus YDR069C, strain doa4, stronger effect = lower value 0.916 | locus YDR150W, strain NUM1, stronger effect = lower value 0.988 | locus YDR195W, strain ref2 1.14 | locus YDR334W, strain swr1, stronger effect = lower value 0.914 | locus YEL037C, strain rad23, stronger effect = lower value 0.928 | locus YEL061C, strain CIN8, stronger effect = lower value 0.974 | locus YER110C, stronger effect = lower value 0.922 | locus YER155C, strain BEM2, stronger effect = lower value 0.969 | locus YER167W, strain BCK2, stronger effect = lower value 0.906 | locus YFR010W, strain ubp6, stronger effect = lower value 0.924 | locus YGL078C, strain dbp3, stronger effect = lower value 0.96 | locus YGL167C, strain pmr1, stronger effect = lower value 0.927 | locus YGL248W, strain PDE1, stronger effect = lower value 0.996 | locus YGR078C, strain PAC10, stronger effect = lower value 0.89 | locus YHR013C, strain ard1, stronger effect = lower value 0.856 | locus YHR079C, strain IRE1 (second series), stronger effect = lower value 0.935 | locus YHR079C, strain IRE1, stronger effect = lower value 0.993 | locus YHR094C, strain hxt1, stronger effect = lower value 0.961 | locus YHR129C, strain ARP1, stronger effect = lower value 0.984 | locus YHR200W, strain rpn10, stronger effect = lower value 0.933 | locus YIL066C, strain RNR3, stronger effect = lower value 0.925 | locus YIL073C, strain SPO22, stronger effect = lower value 0.85 | locus YIL125W, strain kgd1, stronger effect = lower value 0.967 | locus YIR030C, strain dcg1, stronger effect = lower value 0.946 | locus YJL115W, strain asf1, stronger effect = lower value 0.907 | locus YJL134W, strain LCB3, stronger effect = lower value 0.985 | locus YJL168C, strain set2, stronger effect = lower value 0.953 | locus YJL187C, strain SWE1 (second series), stronger effect = lower value 0.93 | locus YJR043C, strain POL32, stronger effect = lower value 0.871 | locus YJR066W, strain TOR1, stronger effect = lower value 0.949
